Among the data in ChEMBL document CHEMBL3988442, “University of Dundee, Small-Polar-MMV Screening Library” (2021) are Percent Effect values, retold here.

The target in assay [1] is T1, Aspartate--tRNA(Asp/Asn) ligase (Mycobacterium tuberculosis (strain ATCC 25618 / H37Rv)) (UniProt P9WFW3). Note: in the data most compounds retested in dose-response had high values.
T1 sequence (whole entry): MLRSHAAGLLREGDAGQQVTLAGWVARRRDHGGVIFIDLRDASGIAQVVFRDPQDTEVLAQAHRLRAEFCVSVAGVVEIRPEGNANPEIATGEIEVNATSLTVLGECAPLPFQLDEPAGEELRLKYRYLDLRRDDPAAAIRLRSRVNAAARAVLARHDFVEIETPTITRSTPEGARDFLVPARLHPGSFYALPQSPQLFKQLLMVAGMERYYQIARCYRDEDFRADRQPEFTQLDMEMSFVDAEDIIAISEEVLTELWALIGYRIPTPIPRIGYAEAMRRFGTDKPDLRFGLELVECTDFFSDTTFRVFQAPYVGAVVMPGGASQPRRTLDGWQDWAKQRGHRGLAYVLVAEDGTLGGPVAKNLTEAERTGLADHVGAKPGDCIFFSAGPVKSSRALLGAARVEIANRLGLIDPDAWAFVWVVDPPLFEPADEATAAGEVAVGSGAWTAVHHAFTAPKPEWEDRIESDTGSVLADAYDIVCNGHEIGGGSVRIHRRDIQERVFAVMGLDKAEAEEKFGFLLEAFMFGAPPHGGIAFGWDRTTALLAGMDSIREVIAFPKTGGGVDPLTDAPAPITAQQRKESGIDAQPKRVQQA
Description: Assay for Asp RNA synthetase-1 from Mycobacterium tuberculosis. The settings on record: 30 µM. Further details: scale not given: direction of the effect not stated beside the values. It is filed as functional.

Assay [2] concerns the target Shiga toxin 2 (Escherichia coli O157:H7) (UniProt P09385+P09386). Kind of assay: E. coli 0.157:H7 Shiga Toxin SOP - stx2 screening assay. Format: functional. Further details: scale not given: direction of the effect not stated beside the values. The settings on record: 30 µM.

The structures appear in SMILES notation.

On to `O=C(CC1CC1)N1CCn2cc(Cn3cncn3)nc2C1`, for which the values for the Percent Effect in assay [1] and in assay [2] were 3.1% and -11.8%, respectively.
For the compound `COc1cccc(C(=O)N2CCCC(c3cc(C)[nH]n3)C2)c1OC` (configuration not stated), the Percent Effect was -1.08% in assay [1] and 27% in assay [2].
Consider `Cc1noc(CN2CCC(c3ccnn3CCO)CC2)n1`, for which the Percent Effect was -2.2% in assay [1] and 4.21% in assay [2].
The matching figures for `Cc1ccc(SCC(=O)NS(=O)(=O)c2ccc3c(c2)OCCO3)cc1`: 3.3% and 21.2%.
The matching figures for `O=C(CCc1cc(O)no1)N1CCCC(COc2ccc(F)cc2)C1` (configuration not stated): -2.45% and -19.8%.
As to `Cc1ncc(CNC(=O)c2nn(C)c3c2CS(=O)(=O)CC3)s1`, the Percent Effect in assay [1] was -7.14%; in assay [2] it was -24.6%.
The matching figures for `CN1C(=O)C(C)(C)COc2cc(NS(=O)(=O)Cc3ccccc3)ccc21`: -4.77% and 14.9%.
The matching figures for `COCCN1CCC(NCc2cccc(F)c2)C1` (configuration not stated): -3.37% and -17.4%.
The corresponding values for `O=C(CCc1nccs1)N1CCN(c2ccccc2F)CC1` are -6.57% and -11.9%.
Turning to `CN(C)c1cc2c(nn1)CCN(C(=O)C1Cc3ccccc3S1)C2` (configuration not stated), the Percent Effect was 1.89% in assay [1] and -20.9% in assay [2].
The matching figures for `CCn1ncc2c1C(COCC1CC1)CN(C(=O)c1cccs1)C2` (configuration not stated): -1.73% and 33.1%.
As to `CC(NC(=O)c1cc(Br)c2c(c1)OCCO2)C(N)=O` (configuration not stated), the Percent Effect in assay [1] was -2.13%; in assay [2], -4.92%.
In the case of `CN(C(=O)CN1CCOC(Cn2cccn2)C1)c1nccs1` (configuration not stated), the Percent Effect is 5.6% in assay [1] and -22.6% in assay [2].
The matching figures for `NCC(c1ccccc1)N1CCc2sccc2C1` (configuration not stated): -4.25% and -7.32%.
For `Cc1c[nH]c(CN(C)C(=O)C2CC(=O)N(Cc3ccncc3)C2)n1` (configuration not stated), the Percent Effect is 2.33% in assay [1] and -32.5% in assay [2].
The corresponding values for `CC(O)CN1CCN(C(=O)c2ccn(-c3cccc(Cl)c3)n2)CC1` (configuration not stated) are -5.25% and 7.58%.
Regarding `Cc1cc(CNC(=O)N2CCN(c3nc(C)c(C)s3)CC2)no1`, the Percent Effect was -1.96% in assay [1] and 24% in assay [2].
The corresponding values for `CCCOCCCNc1nccc(-c2cn(C)nc2C)n1` are -3.96% and 18.1%.
Turning to `Cn1c(CC2CCS(=O)(=O)C2)nnc1SCCOc1ccccc1F` (configuration not stated), the Percent Effect is 2.75% in assay [1] and -10.2% in assay [2].
The matching figures for `COCCN1CCOCC2(CCCN(Cc3ccc(C)o3)C2)C1` (configuration not stated): -0.582% and -6.63%.
The corresponding values for `Cc1ccc(CN2CCOC3(COCCN(CCN(C)C)C3)C2)o1` (configuration not stated) are 5.87% and -4.4%.
The matching figures for `c1cncc(-c2nccc(CN3CCCC3)n2)c1`: 2.87% and -20.7%.
With `COCCN1CCN(C(=O)c2ccncc2F)Cc2cccnc21`, the Percent Effect in assay [1] was -0.348%; in assay [2], -48.6%.
The matching figures for `Cc1cc(C(=O)N2CCCC2c2nnc3n2CCCCC3)no1` (configuration not stated): -2.81% and -2.64%.
The corresponding values for `COCC(O)CNC(=O)c1coc(COc2ccc3sc(C)nc3c2)n1` (configuration not stated) are 5.55% and -20%.
The matching figures for `CC(=O)c1cc(CN2C[C@H]3CC[C@@H]2CN(S(=O)(=O)N(C)C)C3)cs1`: -1.45% and -57.1%.
For the compound `CCN1CCN(Cc2ccnc(-c3cccnc3)n2)CC1`, the Percent Effect in assay [1] was -0.64%; in assay [2] it was -13.1%.
The corresponding values for `CC(C)C(=O)N1CCN(C(=O)CCc2nnc(-c3ccccc3)o2)CC1` are 1.17% and -3.74%.
With `COc1cccc(N2CCN(CC(O)c3ccc(C)cc3)CC2)c1` (configuration not stated), the Percent Effect in assay [1] amounted to 8.45%; in assay [2] it was 10.4%.
The corresponding values for `Cc1c(C)n(Cc2ccccn2)c2nc3c(c(N)c12)CCCC3` are -2.53% and -3.33%.
The corresponding values for `Cc1cc(N2CCCN(C(=O)Cc3ccc(O)c(Cl)c3)CC2)ccn1` are 1.92% and -29.5%.
The matching figures for `CN(C)S(=O)(=O)N1CCCC1CC(=O)c1cccs1` (configuration not stated): 2.35% and -10.2%.
In the case of `Cc1ccsc1-c1nnc(C2CCN(Cc3ccc(F)cc3)CC2)o1`, the values for the Percent Effect in assay [1] and in assay [2] were -1.86% and -123%, respectively.
The corresponding values for `O=C(C1CCOC1)N1CC[C@@H](O)[C@@H]1Cc1ccccc1` (some centres not stated) are -2.71% and -16.7%.
The corresponding values for `Cc1ccc(NC(=O)N2CCC(NC(=O)c3ccc(C)o3)CC2)cc1` are -0.605% and 25.3%.
The corresponding values for `CCn1cc(CN2CC3CCCN3C[C@H]2C)c(C)n1` (some centres not stated) are 1.26% and -7.87%.
On to `COc1cc(CCC(C)O)c(OC)c2c1OCO2` (configuration not stated), for which the results for the Percent Effect in assay [1] and in assay [2] were -0.435% and -10.2%, respectively.
The corresponding values for `Cc1ncnc2c1CCN(Cc1cccs1)CC2` are 9.2% and -21.2%.
The corresponding values for `COc1ccc(CN2CCc3ncnc(C4CCOC4)c3CC2)cc1` (configuration not stated) are -0.146% and -53.7%.
For the compound `CCN(CC)C(C(=O)NCc1ccc(N2CCCC2)nc1)C(C)C` (configuration not stated), the results for the Percent Effect in assay [1] and in assay [2] were -8.76% and 9.3%, respectively.
In the case of `Cc1cccc(N2CC[C@@H]3CN(Cc4csc(C)n4)CCO[C@@H]3C2)n1`, the Percent Effect is -1.08% in assay [1] and -42.6% in assay [2].
The matching figures for `COc1ccccc1CC(=O)NS(=O)(=O)c1ccc(C(N)=O)cc1`: 1.21% and 7.74%.
`CN(Cc1ccsc1)C(=O)c1cc2c([nH]c1=O)CCCC2=O`: the Percent Effect in assay [1] is -1.51%; in assay [2], 12.2%.
Take `COc1ccccc1OCC(=O)NS(=O)(=O)c1ccc(C)s1`: the Percent Effect is -0.394% in assay [1] and 3.1% in assay [2].
The corresponding values for `Cc1cccc(C(=O)N2C[C@@H](OCc3cccnc3)[C@H]3OCCC[C@@H]32)n1` are -2% and -30.7%.
The corresponding values for `OCCN1CCOC2(CCCN(c3cccc(F)c3)C2)C1` (configuration not stated) are -3.25% and -15.9%.
The matching figures for `CN(C)C(=O)Cc1ccc(NC(=O)NC2CCCCC2)cc1`: -1.13% and 1.55%.
Take `Cc1cn2c(n1)CCC(NC(=O)c1cc(C(C)C)no1)C2` (configuration not stated): the Percent Effect was -4.01% in assay [1] and -5.41% in assay [2].
The matching figures for `CCCS(=O)(=O)N1CCC2(CC1)CN(c1ccccn1)CCO2`: 2.47% and -46.8%.
With `CC(C)OCCCNC(=O)CN1CCC(N2CCN(C)C2=O)CC1`, the values for the Percent Effect in assay [1] and in assay [2] were -3% and -14.1%, respectively.
On to `Cc1cc2n(n1)CC(CNC1CCN(Cc3ccccc3C)CC1)CN2` (configuration not stated), for which the Percent Effect was 4.64% in assay [1] and -38.1% in assay [2].
